# Data taken from PubChem BioAssay AID720584 (National Center for Advancing Translational Sciences (NCATS), 2013).
# The other results are listed elsewhere or left out. Records with an inconclusive call do not appear. Calls of active or inactive are those of the source. Calls come from the whole dose curve; as a rule, active = well fitted inhibition curve with a large enough effect; inconclusive = small, poorly fitted or top-dose-only effect; inactive = flat fitted curve, though single readings scatter.
# System: Trypanosoma brucei pyruvate kinase (TbPYK)
# Assay: qHTS of Trypanosoma Brucei Inhibitors: Orthogonal Assay for Cherry-picked Compounds; note: nearly all actives have a fitted effect of over 75% in size
# Conditions: recombinant TbPYK, ADP-Glo luminescence, 60 min
# Text: Members of the Trypanosomatidae family of parasitic protozoans cause a spectrum of diseases throughout the tropical and subtropical world. Sleeping sickness, caused by two subspecies of Trypanosoma brucei, is endemic to areas of sub-Saharan Africa, while Chagas' disease, a manifestation of Trypanosoma cruzi infection, is prevalent throughout Central and South America. In addition, many species of Leishmania are responsible for a range of cutaneous and visceral diseases, causing ulcers, destructive lesions and kalaazar, a lethal infection of the viscera. These diseases cause severe public health and economic burdens on populations that are often already caught in a tragic cycle of poverty, poor nutrition and disease. Collectively, parasites of the trypanosomatid family infect 30 million people worldwide (~500 million live in endemic areas), and account for ~130K deaths annually. Existing treatments have developed little in the past 50 years, and suffer from toxicity, poor efficacy and resistance; the goal of this project is to develop lead drugs that will be suitable for entry into pre-clinical trials. […] Glycolysis in axenically cultured T. cruzi, representing the intracellular pathogenic stage, is also essential for these parasites. {Engel, 1987} This project aims to discover and optimize selective inhibitors of the glycolytic enzyme pyruvate kinase (PYK) from Trypanosoma brucei, the parasite that causes sleeping sickness. […] While the primary qHTS provides a luminescence-based detection of TbPyK by measuring ATP production, the orthogonal assay will measure the amount of ADP substrate remaining. […]
# Briefly, 2 uL of substrate/TbPYK buffer (all columns but column 4) are dispensed into Greiner white solid-bottom 1536-well assay plates. […] ADP-Glo reagent II is then added (5 uL), followed by a 10 minute room temperature incubation, before being transferred to a ViewLux high-throughput CCD imager (PerkinElmer), wherein single end-point measurements of luminescence are acquired using a clear filter. […]
# Potency is the fitted concentration of half-maximal effect.
row,SMILES,Potency
1,COc1ccc(N2C(=O)/C(=C/c3ccco3)C(=O)NC2=S)cc1,6.31 µM (active)
2,O=C1NC(=O)N(c2ccccc2)C(=O)/C1=C/c1ccc([N+](=O)[O-])s1,14.1 µM (active)
3,Cc1ccc2c(c1)=C/C(=C\c1c(O)[nH]c(=O)[nH]c1=O)C(=O)N=2,25.1 µM (active)
